The record followed here is PubChem BioAssay (EPA / NIEHS).

Structures are written as SMILES. “And” between values parts separate entries of the source, which are not always exact repeats. Equal entries are not always repeated. Inconclusive results are not listed. Some compounds were tested as several samples or in several runs, with calls that do not always agree. The source made the active and inactive calls. The calls were made as follows: active = hit-call score of the fitted dose curve at least 0.9, where 1 is the maximum; inconclusive = response in the unintended direction; inactive = score below 0.9.

Sequence of Estrogen receptor (Homo sapiens) (P03372 whole entry, looked up): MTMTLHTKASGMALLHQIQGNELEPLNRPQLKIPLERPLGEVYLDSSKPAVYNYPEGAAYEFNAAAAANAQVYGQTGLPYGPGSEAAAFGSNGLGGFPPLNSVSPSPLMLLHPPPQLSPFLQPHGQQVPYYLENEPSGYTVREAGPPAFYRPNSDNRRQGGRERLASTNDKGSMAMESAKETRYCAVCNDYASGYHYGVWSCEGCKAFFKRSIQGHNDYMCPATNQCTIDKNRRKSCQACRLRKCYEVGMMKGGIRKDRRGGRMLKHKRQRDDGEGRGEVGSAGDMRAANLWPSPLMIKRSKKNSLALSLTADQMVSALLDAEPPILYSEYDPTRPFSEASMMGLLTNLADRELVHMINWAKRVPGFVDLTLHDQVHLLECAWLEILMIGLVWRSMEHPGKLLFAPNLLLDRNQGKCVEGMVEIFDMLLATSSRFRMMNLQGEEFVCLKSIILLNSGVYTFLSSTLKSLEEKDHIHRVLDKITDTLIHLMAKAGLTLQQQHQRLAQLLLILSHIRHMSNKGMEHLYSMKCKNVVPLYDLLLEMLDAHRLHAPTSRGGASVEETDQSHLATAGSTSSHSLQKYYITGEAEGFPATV

One assay has as its target Estrogen receptor (Homo sapiens) (UniProt P03372). In words: NVS_NR_hER: NovaScreen (NVS) Nuclear Receptor Binding Assay for human Estrogen Receptor (ER) (AID 2283348). In short, it runs like this:
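Cell-free radioligand binding with protein extracted from MCF7 cells; scintillation counting 18 hours after dosing. Loss of signal versus DMSO baseline read as displacement; primary single-concentration screen at 25 uM in duplicate, actives retested in concentration series.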
Regarding `CC(=O)S[C@@H]1CC2=CC(=O)CC[C@]2(C)[C@H]2CC[C@@]3(C)[C@@H](CC[C@@]34CCC(=O)O4)[C@H]12`, the molecule was classed as inactive. The same measure, in the same setting: in the case of `CC(=O)[C@H]1CC[C@H]2[C@@H]3CCC4=CC(=O)CC[C@]4(C)[C@H]3CC[C@]12C` it was “inactive”; in that of `Cc1nn(C)c(Oc2ccccc2)c1C=NOCc1ccc(C(=O)OC(C)(C)C)cc1`, “inactive”; in that of `C[C@]12C[C@H](O)[C@H]3[C@@H](CCC4=CC(=O)CC[C@@]43C)[C@@H]1CC[C@@H]2C(=O)CO`, “inactive”. For the molecule `O=C(c1ccc(O)cc1O)c1ccc(O)cc1O`, the AC50 was 59.6 nM (active) [middle of 4 runs]. Consider `CC(C)(c1ccc(O)cc1)c1ccc(O)cc1`, for which the result was inactive.

Regarding `CC1(C)C(C=C(Cl)Cl)C1C(=O)OCc1cccc(Oc2ccccc2)c1` (stereo unspecified), the call was inactive.

For another assay the target is unchanged. In words: OT_ER_ERaERa_1440: Odyssey Thera (OT) 24-hour HEK293T Protein-Complementation Assay for Estrogen Receptor-alpha/-alpha Homodimer (AID 2283349).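 Also: hits raise fluorescence above DMSO for agonists and antagonists alike.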 In short, it runs like this:
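Readout is the rise in mean fluorescence from reporter fragment complementation when ERα LBD (aa 310-547) units dimerize in HEK293T cells. Measured 24 h after dosing and analysed as increase over DMSO control.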
Consider `CC(=O)S[C@@H]1CC2=CC(=O)CC[C@]2(C)[C@H]2CC[C@@]3(C)[C@@H](CC[C@@]34CCC(=O)O4)[C@H]12`, for which the molecule was called inactive. For the molecule `CC(=O)[C@H]1CC[C@H]2[C@@H]3CCC4=CC(=O)CC[C@]4(C)[C@H]3CC[C@]12C`, the outcome was inactive.

Take `Cc1nn(C)c(Oc2ccccc2)c1C=NOCc1ccc(C(=O)OC(C)(C)C)cc1`: the molecule was called inactive. The same measure, in the same setting: in the case of `C[C@]12C[C@H](O)[C@H]3[C@@H](CCC4=CC(=O)CC[C@@]43C)[C@@H]1CC[C@@H]2C(=O)CO` it was “inactive”. With `CCCCC(CC)CN1C(=O)C2C3C=CC(C3)C2C1=O` (stereo unspecified), the call was inactive. For `C#C[C@]1(O)CC[C@H]2[C@@H]3CCC4=CC(=O)CC[C@@H]4[C@H]3CC[C@@]21CC`, the half-maximal activity concentration (AC50) was 50.7 µM (active) and the call was inactive. In the case of `O=C(c1ccc(O)cc1O)c1ccc(O)cc1O`, the AC50 was 7.6 µM (active) and 7.51 µM (active) and 9.91 µM (active).

As for `N#CSCSc1nc2ccccc2s1`, the molecule was called inactive. Still for that read-out and setting: in the case of `COC(=O)c1ccccc1C(=O)O` it was “inactive”.

With `CC(C)(c1ccc(O)cc1)c1ccc(O)cc1`, the molecule was called inactive. As to `CCCN(CCC)C(=O)SCC`, the molecule was classed as inactive. Turning to `CC1(C)C(C=C(Cl)Cl)C1C(=O)OCc1cccc(Oc2ccccc2)c1` (stereo unspecified), the call was inactive.

Turning to `CC(C)CCCCCCc1ccc(O)cc1`, the AC50 was 2.42 µM (active).
